Measured values taken from ChEMBL document CHEMBL1157539, “Thousands of chemical starting points for antimalarial lead identification” (Nature, 2010).

Test system: HepG2
Assay: GSK_TCMDC: Percent inhibition of human HepG2 cell line. Test compounds present at 10uM.
Type: functional

How did the Inhibition turn out when Cc1[nH]n(-c2cccc(C(F)(F)F)c2)c(=O)c1-c1ccc(Cl)cc1 was run?
Its Inhibition is 7%.

For Nc1nccc2ccc(-c3ccc4ncccc4c3)cc12.O=C(O)C(F)(F)F, which Inhibition is on record?
Its Inhibition is 97%.

For Cc1cc(N[C@@H](Cc2ccccc2)C(=O)NCc2cccc(F)c2)nc(NCCc2cccs2)n1.O=C(O)C(F)(F)F, which Inhibition is on record?
Its Inhibition is 9%.

For Cc1cc(NCC(C)C)c2[nH]nc(-c3ccccc3)c2n1, which Inhibition is on record?
Its Inhibition is 9%.

For COc1ccccc1-n1c(SCC(=O)c2ccc3c(c2)CC(=O)N3C)nnc1-c1cccs1, which Inhibition is on record?
The Inhibition was 7%.

How did the Inhibition turn out when CCCCCCc1cnc2nc(N)nc(N)c2c1C was run?
Its Inhibition is 67%.

How did the Inhibition turn out when CCC(C)Oc1ccc2nc(N)nc(N)c2c1Cl (stereo unspecified) was run?
The Inhibition was 57%.

Which Inhibition does the source give for O=C(Nc1ccc(Cl)cc1)c1cc(Cl)cc2nc(C(F)(F)F)[nH]c12 here?
The Inhibition was 87%.

CC(C)(C)OC(=O)C1CCCN(Cc2ccc(-c3cccc(-c4nc5ccccc5[nH]4)c3)cc2)C1.O=C(O)C(F)(F)F (stereo unspecified) was tested. Which Inhibition did it give?
The Inhibition was 37%.

How did the Inhibition turn out when O=C(/C=C/c1ccc(Cl)cc1Cl)N1CCC(CCN2CCC(c3c[nH]c4ccccc34)CC2)CC1 was run?
The Inhibition was 94%.

Which Inhibition does the source give for CCCCCCCN1CC[C@@H](CCCc2ccnc3ccc(OCCC4CCNCC4)cc23)[C@@H](CC)C1.Cl here?
Its Inhibition is 94%.

How did the Inhibition turn out when C=CCOC(=O)N1CCC(CNCc2cccc(-c3cccc(-c4nc5cccc(C)c5[nH]4)c3)c2)C1.O=C(O)C(F)(F)F (stereo unspecified) was run?
The Inhibition was 22%.

For COc1ccc2nccc([C@@H](O)CN3CCC(NCc4cc5ccccn5n4)CC3)c2c1.O=C(O)C(=O)O, which Inhibition is on record?
The Inhibition was 7%.

Which Inhibition does the source give for O=S(=O)(Nc1cccc(CCN2CCC(N3CCCCC3)CC2)c1)c1ccc(Cl)cc1 here?
The Inhibition was 18%.

How did the Inhibition turn out when CNc1ccc(CNCc2ccc(-c3ccc(-c4nc5cccc(C)c5[nH]4)s3)cc2)cc1.O=C(O)C(F)(F)F was run?
The Inhibition was 29%.

How did the Inhibition turn out when O=C(Nc1ccc(OC2CCN(Cc3ccsc3)CC2)c(Cl)c1)c1cccs1.O=C(O)C(F)(F)F was run?
The Inhibition was 16%.

For O=C(NCCN1CCCC1)c1cccc(-c2ccc(-c3nc4cc(F)ccc4[nH]3)s2)c1, which Inhibition is on record?
Its Inhibition is 51%.

O=C(O)C(F)(F)F.O=S(=O)(NCCN1CCCC1)c1ccc(-c2cccc(CNC3Cc4ccccc4C3)c2)cc1 was tested. Which Inhibition did it give?
Its Inhibition is 55%.

CCc1ccc(C(=O)Nc2cccc(CN3CCCN(Cc4ccc(O)cc4)CC3)c2)cc1.O=C(O)C(F)(F)F was tested. Which Inhibition did it give?
The Inhibition was 11%.

For CN(Cc1ccc(C#N)cc1)C1CCN(c2cc(NC(=O)c3ccc(F)cc3)ccn2)CC1.O=C(O)C(F)(F)F, which Inhibition is on record?
Its Inhibition is 24%.

Which Inhibition does the source give for Cc1cc(NC2CCN(CC3CCCCC3)CC2)nc(Nc2ccccc2Cl)n1 here?
The Inhibition was 28%.

CS(=O)(=O)c1ccc2[nH]c(-c3cc(-c4ccc(OCCN5CCOCC5)cc4)cnc3N)nc2c1.O=C(O)C(F)(F)F was tested. Which Inhibition did it give?
Its Inhibition is 43%.

With Cc1cc2nc(-c3ccc(C(=O)NCc4ccc(C(C)(C)C)cc4)cc3)[nH]c2cc1C as the compound, how does the Inhibition read?
Its Inhibition is 3%.

How did the Inhibition turn out when FC(F)(F)c1ccc2[nH]c(-c3ccc(-c4ccc(CNCC5CCCO5)cc4)s3)nc2c1.O=C(O)C(F)(F)F (stereo unspecified) was run?
Its Inhibition is 47%.

Which Inhibition does the source give for O=C(Nc1cccc(-c2nn3ccccc3c2-c2ccnc(Nc3cccc(C(F)(F)F)c3)n2)c1)c1c(F)cccc1F here?
Its Inhibition is 43%.

With Cc1cccc(C)c1CNc1nc(N2CCOCC2)cc2c(C)c(C)[nH]c12.Cl as the compound, how does the Inhibition read?
Its Inhibition is 51%.

How did the Inhibition turn out when COc1ccc(Cl)cc1N1CCN(CCCNC(=O)c2ccc(-c3nc4cc5ccccc5cc4[nH]3)c(F)c2)CC1 was run?
The Inhibition was 12%.

Cc1cc(NCCC(=O)NCCOc2ccccc2)nc(NCCc2ccccc2)n1.O=C(O)C(F)(F)F was tested. Which Inhibition did it give?
The Inhibition was 0%.

Br.Clc1ccc(-c2nc(-c3ccncc3)c[nH]2)cc1Cl was tested. Which Inhibition did it give?
Its Inhibition is 1%.

Which Inhibition does the source give for Cc1cc(C(F)(F)F)nn1-c1ccc(NC(=O)c2ccco2)cc1 here?
Its Inhibition is 14%.

For Cc1nn(CC(O)Cn2c3ccc(Br)cc3c3cc(Br)ccc32)c(C)c1Br (stereo unspecified), which Inhibition is on record?
Its Inhibition is 4%.

CNC(=O)c1ccc2nc(-c3ccc(-c4ccccc4)cc3)n(CC3CCN(CC4CCCC4)CC3)c2c1.O=C(O)C(F)(F)F was tested. Which Inhibition did it give?
The Inhibition was 13%.

Cc1ccc2[nH]c(C)c(Br)c(=O)c2c1 was tested. Which Inhibition did it give?
The Inhibition was 0%.

With O=C(/C=C/c1ccc(Cl)c(Cl)c1)NCCCCN1CCCN(C(=O)Nc2ccc(C(F)(F)F)cc2)CC1 as the compound, how does the Inhibition read?
The Inhibition was 35%.

With COc1ccc2[nH]c(C(=O)Nc3cccc(-c4ccc(CN(C)C)cc4)c3)cc2c1 as the compound, how does the Inhibition read?
Its Inhibition is 23%.

For CN1CCC(N2CCN(c3ccc4c(=O)nc(CCc5cccc(F)c5F)n(CC(=O)N(C)Cc5ccc(-c6ccc(C(F)(F)F)cc6)cc5)c4n3)CC2)CC1.O=C(O)C(O)C(O)C(=O)O, which Inhibition is on record?
Its Inhibition is 15%.
